In PubChem BioAssay AID463229 (Broad Institute, 2010):
About 2,100 (91%) of roughly 2,300 compounds were called active. So high a share suggests a set chosen from earlier hits. Only a sample is shown. Measured potencies and affinities stand elsewhere. A number with no mark means an inactive call.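 The calls were made as follows: active = compounds raising the signal whose fitted half-maximal concentration is at or below their top tested dose (cut at about 25 µM in these data); inconclusive = flat fit at 30 to 70% activity, or a poor fit; inactive = the rest.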

test: ATP level change in INS-1E without cytokines, dose response, counter-screen for beta-cell apoptosis protection project, INS-1E rat cells, ATP luminescence, cherry pick (AID 463229); settings: INS-1E rat beta cells, no cytokines, CellTiter-Glo ATP, 48 h; series mostly up to 26 µM; activity change (ATP luminescence): at the top concentration;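 also: 0% = median of neutral control wells and 100% = median of positive control wells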

Row | Structure (SMILES) | activity change (ATP luminescence)
1 | COc1ccc(C2=Nn3c(nnc3-c3ccccc3Cl)SC2)cc1OC1CCCC1 | -27.6%
2 | CCn1c(SCC(=O)Nc2ccc(OC)cc2)nc2nc3c(cc2c1=O)CCCC3 | -5.03%
3 | Cc1cccnc1CCNCc1c(C(=O)N2C[C@@H](C)O[C@@H](C)C2)nc2ccc(Cl)cn12 | -51.5%
4 | Cc1ccccc1Oc1nc(-c2ccccn2)nc2ccccc12 | -11.1%
5 | COc1cc2c(cc1OC)C(NC(=O)C(F)(F)F)CNC2=O (configuration not stated) | 6%
6 | Cc1cccc(C2(c3cccc(C)c3)OC(=O)c3ccccc32)c1 | 70.2%
7 | O=C(CN1C(=O)c2ccccc2S1(=O)=O)c1ccc(F)cc1 | -12.8%
8 | O=c1c2c3c(sc2n(CCN2CCCCC2)c(=O)n1Cc1ccco1)CCCCC3 | 6.86%
9 | CCCCn1cnc2c(c(-c3ccccc3)c(-c3ccccc3)n2Cc2ccco2)c1=N | -3.17%
10 | Cc1cc(C(=O)c2ccc3ccccc3c2)c(C)o1 | -10.2%
11 | C=CCc1c(C)nc(C)nc1N/N=C/c1ccc(N(C)C)cc1 | -12.8%
12 | Cc1cc(N2CCOCC2)nc(N)n1 | -46.7%
13 | COc1ccccc1NCC(=O)N1CCN(S(=O)(=O)c2ccccc2)CC1 | 4.48%
14 | Cc1ccc(NC(=O)C(C)Sc2nnc(C)n2C2CC2)cc1S(=O)(=O)N1CCOCC1 (configuration not stated) | -21.9%
15 | CNc1nc(N)c([N+](=O)[O-])c(Nc2cccc(F)c2)n1 | -4.52%
16 | Cc1cccc(CNc2ccc(S(=O)(=O)N3CCCCC3)cc2)c1 | 8.31%
17 | O=C(N/N=C/c1cccnc1)c1ccccc1NS(=O)(=O)c1cccs1 | -14.6%
18 | O=C(c1cccc(Cl)c1)c1nn(-c2ccccc2)c(=O)cc1C(F)(F)F | 9.76%
19 | O=[N+]([O-])/C=C/c1cn(Cc2ccc(F)cc2)c2ccccc12 | 7.17%
20 | Cc1csc2nc(NC(=O)c3ccccc3)sc(=O)c12 | -14%
21 | CCOc1ccc(N(C)S(=O)(=O)c2ccc(C)c(C(=O)OCC(=O)c3c[nH]c4ccccc34)c2)cc1 | -33.9%
22 | Cc1cc(C)c(OCC(O)CNC(C)(C)C)c(C)c1 (configuration not stated) | -15.4%
23 | OC(CNC1CCCCC1)COCCOc1ccc(Br)cc1 (configuration not stated) | 20.5%

Row | Structure (SMILES) | activity change (ATP luminescence)
24 | CC(C)(C)OC(=O)N1CCC(CNC(=O)c2cccs2)CC1 | 3.81%
25 | COc1ccc(-c2ccnc(SCC(=O)N3CCN(c4ccccc4)CC3)n2)cc1 | 8.24%
26 | O=C(NCc1nc2ccccc2[nH]1)C1=C[C@@H](C2CCCCC2)C[C@@H](OCc2ccc(CO)cc2)O1 | 74.8%
27 | CCCOC(=O)/C(C(N)=NCc1ccccc1)=C(\O)OCCC | 8.11%
28 | CCOC(=O)C1=C(CCc2ccccc2)NC(=O)NC1c1ccc2ccccc2c1 (configuration not stated) | 3.88%
29 | c1cc(-c2noc(CC3CCCCC3)n2)ccn1 | -5.37%
30 | COc1ccccc1/C=N/OCc1cc(C(C)=O)ccc1OC | -1.8%
31 | CCCC(=O)N(CCN(C(=O)CCC)c1ccccc1)c1ccccc1 | -4.4%
32 | NC(=O)c1ccccc1OC1CCC1 | -1.51%
33 | CN(C)c1ccc(/C=C(\C#N)C(=O)OCC(=O)N(C)C2CCS(=O)(=O)C2)cc1 (configuration not stated) | 0.611%
34 | COc1ccc(/C=C/C(=O)c2ccncc2)c2ccccc12 | 0.388%
35 | COc1cc(CNCCO)cc(Cl)c1OCc1ccc(Cl)cc1Cl | 138%
36 | Cc1ccc(NC(=O)NCC2CCN(Cc3cccc(Cl)c3)CC2)cc1Cl | 137%
37 | CCc1ccc(-n2c(C)cc(/C=N/NC(=O)c3ccncc3)c2C)cc1 | -6.46%
38 | Cc1cc(C)nc(-n2nc(C)cc2Nc2ccccc2)n1 | 9.72%
39 | CC1=CC(C)(C)N(C(=O)CSc2nnc(-c3ccc(C)cc3)o2)c2ccc(C)cc21 | -19.3%
40 | CCOC(=O)C(=Cc1ccc(Br)cc1)C(=O)OCC | 7.87%
41 | O=[N+]([O-])c1ccc(N2CCN(CCOc3nonc3-c3ccccc3)CC2)c(Cl)c1 | -50.3%
42 | Cc1ccccc1OC1C(=O)N(Cc2ccc3c(c2)OCO3)C1c1sccc1C (configuration not stated) | 4.5% [at 12 µM]
43 | CC(Sc1nnc2c(n1)[nH]c1ccccc12)C(=O)N(C)C1CCCCC1 (configuration not stated) | -8.47%
44 | CCCC1(c2ccccc2)NC(=O)N(CC(=O)Nc2cc(C)ccc2OC)C1=O (configuration not stated) | -8.9%
45 | O=[N+]([O-])c1ccc(-n2cnc3ccccc32)c([N+](=O)[O-])c1 | 8%
46 | CCS(=O)(=O)c1ncc(Cl)c(C(=O)Nc2ccccc2OC)n1 | -7.94%

Row | Structure (SMILES) | activity change (ATP luminescence)
47 | Cc1ccc(OCc2cc(C(=O)N(C)Cc3cc(C4CC4)n[nH]3)no2)cc1C | 1.19%
48 | COCCCNC(=S)N/N=C/c1cccc(OC)c1O | -7.08%
49 | O=C(Nc1ccc(F)cc1F)N1CCCN(CCOc2ccccc2)CC1 | -26.2%
50 | CC(=O)Nc1ccc(S(=O)(=O)N2c3ccccc3NC(=O)CC2C)c(Cl)c1 (configuration not stated) | -37.2%
51 | Cc1cccc(NC(=O)Cn2c(/C=C/c3ccccc3)nc3ccccc32)c1 | 11.3%
52 | O=C(Oc1cccc2cccnc12)c1cccc(N2C(=O)C3C4CCC(C4)C3C2=O)c1 (configuration not stated) | -0.822%
53 | O=C(Cn1ncc(Cl)c(Cl)c1=O)c1ccc2c(c1)OCCO2 | 131%
54 | O=c1c(Cl)c(Cl)cnn1Cc1ccc(F)cc1 | 33.2%
55 | Cc1ccc2ccc3ccc(C)nc3c2n1 | 5.01%
56 | CCOCCCNC(=O)c1c[nH]c2cc(OC)ccc2c1=O | -29.9%
57 | COc1ccc(C(=O)CSc2n[nH]c(=O)n2Cc2ccco2)cc1 | -29.5%
58 | CCOc1ccc(OCC)c(S(=O)(=O)NCCOC23CC4CC(CC(C4)C2)C3)c1 | 149%
59 | C=CCN(CC=C)CC(O)Cn1c2ccccc2c2ccccc21 (configuration not stated) | 8.59%
60 | O=C(NCc1ccccn1)c1cc(-c2ccc(Cl)cc2)oc1C(F)(F)F | -54%
61 | CCN(CC(=O)Nc1ccc(NC(C)=O)cc1)C(=O)CCCOc1ccc(C(C)(C)C)cc1 | 3.97%
62 | CC(=O)Oc1ccc(N(C(C)=O)S(=O)(=O)c2cccs2)c2ccccc12 | 6.75%
63 | Cc1ccc(O)c(CNc2cccc3cccnc23)c1 | 12.8%
64 | Cc1nc(C(F)(F)F)c(C(=O)N/N=C(\N)c2ccccn2)s1 | -4.67%
65 | COc1ccc(/C=C/C(=O)NC(=S)Nc2ccccc2C(=O)NC2CCCCC2)cc1 | 36.7%
66 | O=C1CSC(c2ccccc2F)N1 (configuration not stated) | -2.44%
67 | CC(=O)c1c(C)[nH]c(C(=O)CN2CCN(S(=O)(=O)c3ccccc3)CC2)c1C | 0.844%
68 | CCOc1ccc(-n2c(=O)[nH]cc(C(=O)Nc3ccc(OC)c(OC)c3)c2=O)cc1 | -8.71%
69 | CCCOc1ccc(C(=O)C(CN2CCOCC2)c2ccccc2)cc1 (configuration not stated) | -20% [at 12 µM]

Row | Structure (SMILES) | activity change (ATP luminescence)
70 | CC(NC(=O)C1CCC(C(=O)NC(C)c2ccccc2)CC1)c1ccccc1 (configuration not stated) | 4.42%
71 | CC(=O)c1ccccc1OCCOCCOc1ccccc1C(C)=O | -106%
72 | Cc1cc(C)c2c(C)[nH]nc2n1 | -7.33%
73 | O=C(c1ccccc1)C(CCC(CN1CCOCC1)C(=O)c1ccccc1)CN1CCOCC1 (configuration not stated) | -27.4% [at 12 µM]
74 | CC(=O)SC1CC(=O)N(c2c(C)cccc2C)C1=O (configuration not stated) | 0.862%
75 | COc1ccccc1/C=N\Nc1cc(C)nc(-n2nc(C)cc2C)n1 | 81.3%
76 | O=C(Nc1ccc(Nc2ccncc2)cc1)c1ccc(Nc2ccnc3ccc([N+](=O)[O-])cc23)cc1[N+](=O)[O-] | 19.1%
77 | O=c1c(Cl)c2oc3ccccc3nc-2c2ccccc12 | 12.3%
78 | CCN(CC)c1ccc(N=C2C(=O)Nc3ccccc32)cc1 | -19.5%
79 | O=C1CSC(c2cccnc2)N1CC1CC1 (configuration not stated) | -11.9%
80 | Cc1ccccc1NC(=S)Nc1cccc2cnccc12 | -4.04%
81 | COc1ncnc(OC)c1S(=O)(=O)Nc1ccc(C(F)(F)F)cc1 | -13.2%
82 | Cc1ccccc1Cn1ccc(=NCc2ccccc2)cc1 | -10.7%
83 | Cc1ccc(S(=O)(=O)N2CCCCC2c2cccnc2)c(C)c1C (configuration not stated) | 2.93%
84 | Cc1ccc(Oc2nc(-c3ccccn3)nc3ccccc23)cc1 | -24%
85 | Nc1ccc(N2CCCCC2)cc1N1CCCCC1 | 56.7%
86 | CC(=O)Oc1c(Cl)cc(N(C(C)=O)S(=O)(=O)c2ccccc2)c2ccccc12 | 133%
87 | O=C(COC(=O)Cn1cnc2ccccc2c1=O)Nc1ccc2c(c1)OCO2 | -9.05%
88 | CC(C)OCCCNC(=S)N1CCC(C(=O)c2ccc(Cl)cc2)CC1 | -6.47%
89 | CC(C)(C)n1[nH]c2c3c(ccc2c1=O)C(=O)c1ccccc1C3=O | -35%
90 | CCCCC[n+]1ccn(C2=C([O-])c3ccccc3C(=O)/C2=N\S(=O)(=O)c2ccccc2)c1 | 143%
91 | CCCCN(C)CCNC(=O)c1cc2c(-c3ccccc3F)nn(C)c2s1 | -5.06%
92 | CC(C(c1cccs1)c1c(N)n(C)c(=O)n(C)c1=O)[N+](=O)[O-] (configuration not stated) | -35.9%
